Molecules are shown by their SMILES. This is part of a sample that, as a whole, favours compounds with a hit. Of some 83,000 tested, about 20% had one in any assay.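 Percent growth is the endpoint: 0 to 100 indicates growth inhibition (40 means 60% inhibition), 0 means no net growth, and negative values indicate cell death.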 Unmarked numbers belong to inactive results. Activity calls are given as the source filed them. How the source made its calls: active means growth percent below 10; inactive means the rest.

This test deals with HL-60(TB) leukemia. In words: NCI-60 one-dose screen, 48 h (100 = growth as untreated, 0 = no growth, -100 = all killed). Particulars: 10 µM unless noted.
With `S=c1[nH]nc(Cn2c3ccccc3c3ccncc32)o1`, the growth was 87.6%. Regarding `C#CCOc1ccc(C2=NN(CCCC)C3N=C(Cl)c4ncn(CCCC)c4N23)cc1OCC#C` (stereo not given), the growth is 99.4%. The result for `CCOC(=O)c1sc(NC(=O)c2cc(OC)c(OC)c(OC)c2)nc1C` reads 102%.

Take `CN1CCN(c2cc(F)c(NC3=C(Cl)C(=O)c4ncccc4C3=O)c(F)c2)CC1`: the growth is -26.4% (active).

On to `COC(=O)CCCCCN=Cc1c(O)c(O)c(C(C)C)c2cc(C)c(-c3c(C)cc4c(C(C)C)c(O)c(O)c(C=NCCCCCC(=O)OC)c4c3O)c(O)c12`, for which the growth was 15.4%.

In the case of `COc1ccc(-c2nc(SCC(C)C)nc(Nc3ccc(C(=O)O)cc3)c2C#N)cc1`, the growth is 99.7%. Take `COC(=O)[C@]1(C)CC[C@]2(C)CC[C@]3(C)C(=CC(=O)[C@@H]4[C@@]5(C)CCC(=O)NC(C)(C)[C@@H]5CC[C@]43C)[C@@H]2C1`: the growth is 1.31% [100 µM] (active). In the case of `COc1cc(-c2cc(/C=C/C(=O)c3ccc(Cl)c(Cl)c3)[nH]n2)cc(OC)c1OC` it was 87.3%. As to `Cc1cc(C)c2nc(C)c(C)[n+]([O-])c2c1`, the growth was 85.7%. In the case of `C=C1C(=O)O[C@H]2[C@H]1CCC(/C=N/c1ncc(Br)cc1N)=C\CC[C@@]1(C)O[C@@H]21` it was -21.4% (active); in that of `CC1(C)OC2[C@@H](CNC(=O)NC(=O)NC(=O)CI)O[C@@H](n3cnc4c(NC(=O)Nc5ccccc5)ncnc43)[C@H]2O1` (stereo not given in full), 77.2%; in that of `O=C1COCCN1c1ccc(NCc2cn(Cc3ccc(F)cc3)c3ccccc23)cc1`, 86.9%. In the case of `CC(C)(C)c1ccc(CCO)cc1` it was 86.6%; in that of `O=C(Nc1nc2c(C(F)(F)F)cccc2s1)c1cc(Cl)ccc1O`, -38.8% (active); in that of `COc1ccc(CCN2CCC(Nc3nc4ccccc4n3Cc3ccc(F)cc3)CC2)cc1`, -53.5% (active). In the case of `NC(=S)N/N=C1\c2ccccc2-c2c(F)c(F)c(F)c(F)c21` it was 44.4%; in that of `O=C1c2cccnc2C(=O)c2c1c(C(=O)OCCCN1CCCCC1)c1ccccn21`, -21.6% (active); in that of `NS(=O)(=O)c1ccc(CCN2C(=O)/C(=C\c3ccc(Cl)cc3)C=C2c2ccc(Oc3ccccc3)cc2)cc1`, 83.7%. For `C=C(C)[C@@H]1C[C@H](O)Cc2cc(F)ccc2N1`, the growth is -20.3% (active). In the case of `CCCCCCCCCCCCCCCCCCNC(=O)[C@H]1CSC(c2ccc(F)c(OC)c2)N1` (stereo not given in full) it was -68% (active); in that of `C(=N\Nc1nnc2n1N=C(c1ccccc1)CS2)/c1ccc(OCc2ccccc2)cc1`, 97.6%; in that of `CN(C)c1ccc(C(=O)OCCCCCCl)cc1`, 76%.

On to `CCN(C(=O)Nc1ccccc1Cl)c1ccccc1`, for which the growth was 113%. In the case of `CC(C)(C)n1cc(-c2ccnc(NCCNS(=O)(=O)c3ccc(C(F)(F)F)cc3)c2)c(-c2ccccc2)n1` it was 83.9%. The result for `CCCCCCCCCCCCCCCCn1cc[n+](C)c1` reads 45.7%. In the case of `CCC(=C(c1ccc(OCCCN(C)C)cc1)c1ccc(OCCCN(C)C)cc1)c1ccc(Cl)cc1` it was -55.3% (active). In the case of `CCN(C(=O)CCl)C(C)(C)C(SSSC(c1ccc(Cl)cc1)C(C)(C)N(CC)C(=O)CCl)c1ccc(Cl)cc1` (stereo not given), the growth was 42.1%. The result for `O=C(/C=C/c1ccc(Cl)cc1)c1ccc(Cl)cc1` reads 69.2%; that for `CS(=O)(=O)c1ccc(N/N=C/c2c(-c3ccc(S(C)(=O)=O)cc3)[nH]c3ccc(F)cc23)cc1`, -14.6% (active). With `CC(C)(C)OC(=O)N1CCc2c(sc3ncnc(N/N=C/c4cccc5ccccc45)c23)C1`, the growth is 11.5%. In the case of `NC(N)=N/N=C/c1ccc(-c2ccc(-c3cc(Cl)cc(Cl)c3)s2)cc1` it was 24.9%. The result for `O=C(CCCCCCCn1cc(-c2cccnc2)nn1)Nc1ccccc1-c1ccccc1` reads 45.7%; that for `O=S(=O)(NCC[C@@H]1C[C@H]1c1ccc2ccccc2c1)c1ccc(C(F)(F)F)cc1`, 96.5%.

Turning to `COc1ccc(C(=O)/C=C/c2ccc(Cl)cc2)cc1S(N)(=O)=O`, the growth was -3.41% (active). In the case of `CC(C)(C)c1nc(-c2cccc(NS(=O)(=O)c3c(F)cccc3F)c2F)c(-c2ccnc(N)n2)s1` it was 35.1%; in that of `CNc1nc(NC2CCCC2)nc(Sc2ccc(OC)cc2)n1`, 2% [100 µM] (active); in that of `Cc1ccc(C)n1/C=C/n1c(C)ccc1C`, 128%. The result for `O=C(CCl)c1ccc2c(c1)CCCC2` reads 96.9%; that for `O=c1[nH]nc(-c2ccccc2)c2sc3ncc(-c4ccc(Br)cc4)n3c12`, 12.7%. Consider `COC(=O)c1cc2c3c(cc(O)c2[nH]1)N(C(=O)C1Cc2cc(OC)c(OC)c(OC)c2N1)CC3CCl` (stereo not given), for which the growth is -5.77% (active).

The values are drawn from PubChem BioAssay (NCI).
